# Compounds with a hit are over-represented: about 5.8% of the library has one in this group of screens.
# GBA activity – Glucocerebrosidase; Lysosomal acid glucosylceramidase (Homo sapiens), P04062; purified enzyme, resorufin glucoside fluorescence (screen aimed at inhibitors), 20 min; Potency, µM; 48,000 compounds, 1.1% hits; AID 360, 2006; in the data active = potency below about 15 µM; inconclusive = mostly about 16 µM to 33 µM;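 note: the screen sought inhibitors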
# Target sequence (P04062 whole entry, looked up): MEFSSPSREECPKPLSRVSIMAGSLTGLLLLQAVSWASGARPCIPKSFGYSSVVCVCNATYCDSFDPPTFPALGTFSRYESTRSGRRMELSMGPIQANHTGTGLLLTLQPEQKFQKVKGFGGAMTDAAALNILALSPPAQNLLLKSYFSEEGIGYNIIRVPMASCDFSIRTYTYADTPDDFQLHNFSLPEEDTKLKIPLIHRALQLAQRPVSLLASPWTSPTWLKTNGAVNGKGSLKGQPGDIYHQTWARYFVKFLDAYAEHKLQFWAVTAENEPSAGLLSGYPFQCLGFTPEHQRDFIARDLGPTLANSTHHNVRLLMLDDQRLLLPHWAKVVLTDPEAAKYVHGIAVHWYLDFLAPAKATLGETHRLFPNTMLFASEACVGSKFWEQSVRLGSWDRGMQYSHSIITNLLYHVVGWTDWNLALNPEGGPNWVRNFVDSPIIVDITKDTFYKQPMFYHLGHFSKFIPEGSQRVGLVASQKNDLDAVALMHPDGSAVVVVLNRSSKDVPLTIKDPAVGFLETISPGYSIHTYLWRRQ
#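 Wild-type enzyme at 0.2 nM final in 50mM citric acid/KH2PO4, 10mM sodium taurocholate, 0.01% tween-20, pH 5.9, with resorufin beta-D-glucopyranoside at 30 uM final. Compounds titrated, 20 min at RT, red fluorescence read; AC50 from titration.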
# Luciferase inh – qHTS Assay for Inhibitors of Firefly Luciferase; Luciferin 4-monooxygenase (Photinus pyralis), P08659; purified firefly luciferase, luminescence, 8 min; Potency, µM (top dose mostly 57.1 µM), for inactives: at the top dose activity change, negative = inhibition, hits mostly inhibitors; 72,000 compounds, 2.2% hits; note: % is set by controls: 0 for no effect and ±100 for the full control effect; nearly all actives have a fitted effect of over 40% in size
#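 qHTS concentration-response profiling: light output of P. pyralis luciferase with luciferin and 10 uM ATP, imidazole buffer pH 7.2. Read by luminescence after 8-min room-temperature incubation.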
# Bst PK mod – Pyruvate Kinase; AID 361, 2006; 51,000 compounds, 1.2% hits; Potency, µM; purified pyruvate kinase, luminescence ATP production; ribose 5-phosphate activator present at AC10; in the data active = potency below about 11 µM; inconclusive = mostly about 12 µM to 25 µM;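 the screen sought inhibitors and activators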;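 note: scaled between full activation by ribose 5 phosphate and full inhibition by luteolin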
# HEK293 cAMP cs – qHTS Assay for Agonists of the Thyroid Stimulating Hormone Receptor: Activators of Intracellular cAMP Concentrations in Parental HEK 293 | parental HEK293 CNG cAMP sensor, membrane potential fluorescence | Potency, µM (highest dose often 57.1 µM), for the others: at the top dose activation, hits mostly activators | 73,000 compounds, 2.5% hits | AID 938, 2007; note: % of control where 0% means no effect; nearly all actives have a fitted effect of over 55% in size
#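 Parental HEK 293 cells stably expressing a cAMP-gated CNG channel were loaded with membrane potential dye containing 100 uM RO 20-1724 for 60 min. Compound added for 30 min; depolarization read as fluorescence intensity at 590 nm.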
# TSHR ag – qHTS Assay for Agonists of the Thyroid Stimulating Hormone Receptor. Thyrotropin receptor (Homo sapiens), P16473. HEK293-CNG-TSHR cells (CNG channel as cAMP sensor), membrane potential dye, cAMP. Potency, µM (highest dose often 57.1 µM), without a hit: at the highest dose activation, usual class: activators. 73,000 compounds, 0.48% hits; active = well fitted activation curve with a large enough effect in the main read-out, with a control signal flat, not every such curve was filed as active; inconclusive = small, poorly fitted or top-dose-only effect, or a change in a side signal; inactive = no such curve, though single readings can be large or run the other way; % of control where 0% means no effect;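 note: the control signal comes from parental cells without the receptor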
#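 HEK 293 cells stably expressing TSHR and a cAMP-gated CNG channel; parental CNG-only cells as counterscreen. Cells preloaded 60 min with membrane potential dye plus 100 uM RO 20-1724, then compound 30 min; fluorescence read at 590 nm.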
# * hit, by the source's call; i = inactive; ? = inconclusive; nt = not tested or not shown; [ ] = dose if it differs, or a comment. Unless noted, calls come from the whole dose curve; as a rule, active = well fitted curve in the direction sought with a large enough effect; inconclusive = small, poorly fitted or top-dose-only effect, or another doubt; inactive = no such curve, though single readings can be large; an effect the other way counts as inactive or inconclusive. Potency is the fitted concentration of half-maximal effect.
SMILES,GBA activity,Luciferase inh,Bst PK mod,HEK293 cAMP cs,TSHR ag
COc1ccc(O)c(C(=O)CC(=O)c2ccc(F)cc2)c1,nt,25µM*,nt,9%,22%
O=S(=O)(c1cccc2cccnc12)N1CCc2ccccc21,>77,2%,1.4*,?,?
COc1cccc(-c2nccc(-n3ccnc3)n2)c1,nt,-4%[2.29 µM],nt,-9%,4%
c1ccc(OCCn2c(-c3ccco3)nc3ccccc32)cc1,nt,nt,nt,25µM*,?
N#CCCSC(=S)[C@H]1CCCC1=N,nt,-1%[11.4 µM],nt,?,?
O=C(Nc1ccc(F)cc1)c1cccc2c1C(=O)N(Cc1ccccn1)C2,nt,-3%,11*,?,?
O=C(Nc1ccc(N2CCCC2)c(Cl)c1)c1ccco1,nt,5µM*,nt,-6%[11.4 µM],-9%[11.4 µM]
N=c1n(CCO)c2ccccc2n1CCOc1ccccc1,6*,3%,>57,27%,9%
COc1cccc(/C=C/C2=CC3(C)CC2(C)C(c2cccc(OC)c2)CC3=O)c1 (stereo not given),nt,nt,nt,11%[11.4 µM],3%[11.4 µM]
Cc1cc(C)c(-c2cc([C@H](C)O/N=C3/[C@H]4OC4[C@@H](O)[C@H]4[C@H]3CCn3c(=O)n(-c5ccccc5)c(=O)n34)on2)c(C)c1 (stereo not given in full),nt,-1%[11.4 µM],nt,16%[11.4 µM],-12%[11.4 µM]
C[N+](C)(C)c1nc(N)nc2c1ncn2[C@H]1O[C@@H](CO)[C@@H](O)[C@H]1O,nt,2%[11.4 µM],nt,7%[11.4 µM],2%[11.4 µM]
COc1ccc2[nH]c3nc(SC(C)C)nnc3c2c1,>77,1.6µM*,4.5*,9%,7%
O=C(NCCc1ccccc1)C1CCN(S(=O)(=O)N2CCCC2)CC1,?,0%,>57,25µM*,?
COc1ccc2nc(N3CCCC(C(=O)NCCCN4CCN(C)CC4)C3)sc2c1 (stereo not given),>77,?,i,-5%,8%
COCCn1c(=O)c(-c2ccc(OC)cc2)nc2cnc(Nc3ccccc3)nc21,nt,2%[11.4 µM],nt,13%,4%
O=C(Nc1cccc(Br)c1)c1cc2ccccc2o1,nt,7.9µM*,nt,25µM*,?
CCOC(=O)c1cnc2c(C(=O)OC)cccc2c1NCc1ccco1,>77,-9%,>11,-1%,11%
Fc1cc2nc(-c3ccncc3)[nH]c2cc1F,14*,-17%,i,1%,0%
O=c1cnc2cnc(Oc3ccccc3)nc2n1Cc1ccc(F)cc1,nt,0%[11.4 µM],nt,?,?
O=C1C=C(NCc2ccco2)C2(CCCCC2)O1,nt,5%,nt,?,?
c1c2c(cc3sc(N4CCOCC4)nc13)OCO2,>77,16µM*,i,1%,nt
O=C1c2ccccc2NC(c2ccc3c(c2)OCCO3)N1c1ccc2c(c1)OCCO2 (stereo not given),>77,20µM*,nt,?,?
O=C(NCCN1C(=O)C2C3C=CC(C3)C2C1=O)Nc1cccnc1 (stereo not given),nt,-1%,nt,11%,8%
COC(=O)COc1cccc(NC(=O)COc2ccccc2)c1,nt,-2%,nt,7%,16%
CCNc1ncc2nc(-c3ccc(Cl)cc3)c(=O)n(Cc3cccc(OC)c3)c2n1,nt,-2%[11.4 µM],nt,17%,-1%
SMILES,GBA activity,Luciferase inh,Bst PK mod,HEK293 cAMP cs,TSHR ag
COCCN1Cc2cccc(C(=O)Nc3ccc(C)c(C)c3)c2C1=O,>77,25µM*,nt,9%,8%
CO[C@H]1COC(=O)C/C=C\[C@H](C)[C@@H](NS(=O)(=O)c2ccc(C)cc2)COC(=O)CCC[C@@H]1C,nt,0%[11.4 µM],nt,9%[11.4 µM],13%[11.4 µM]
O=C(C1CCC(CNS(=O)(=O)c2cccs2)CC1)N1CCCCC1 (stereo not given),>77,2%,>57,11%,2%[11.4 µM]
c1ccc(-c2noc(-c3cccnc3)n2)cc1,nt,13µM*,nt,7%[11.4 µM],-6%[11.4 µM]
Cc1nc2cc(NC(=O)NCc3ccco3)ccc2n1C,?,-6%,>57,6%,-6%
CN(c1ccc(C(=O)O)cc1)S(=O)(=O)c1ccccc1,nt,0%,nt,7%,-2%
CCCCn1c2nc3ccccc3nc2c2c(=O)n(CCC)cnc21,5*,-1%,>57,?,?
Cc1nc(SCC(=O)Nc2ccc(F)cc2)c2oc3ccccc3c2n1,>77,1%,>57,?,?
CSc1nc2[nH]c3c(c2c2nnnn12)CCCC3,nt,-3%[25.5 µM],0.78*,nt,nt
CC(=O)NC(Cc1ccc(C(C)C)cc1)C(=O)NC1CCN(c2nc(C)cc(C)n2)CC1 (stereo not given),?,-34%,>57,18%,nt
COC(=O)[C@@]1(Cc2ccc(F)cc2)[C@@H]2C(=CC(=O)[C@H]2CC(=O)C(=O)N(C)C)CN1C(=O)c1ccccc1,nt,nt,nt,20%,-1%
CCCCOC(=O)Nc1ccc(N2CCCCC2)cc1,nt,13µM*,nt,6%,16%
COc1ccc(NC2c3ccccc3C(=O)N2c2cccnc2)cc1Cl (stereo not given),nt,-3%,nt,3%,13%
O=c1cc(CSc2ccc(Cl)cc2)nc2nc[nH]n12,>77,1%,nt,10µM*,?
Oc1cc(CN2COc3ccccc32)c(O)cc1CNC1CCCCC1,nt,-10%[11.4 µM],nt,-4%[11.4 µM],-4%[11.4 µM]
Clc1ccc(-c2nnc(-c3ccco3)o2)cc1,nt,-18%,4*,20%,3%[11.4 µM]
O=C(c1cc(-c2cccc(O)c2)on1)N1CCCCC1,nt,16µM*,nt,?,?
Cc1cc(NC(=O)COC(=O)c2ccc(S(=O)(=O)N3CCCc4ccccc43)cc2)no1,nt,4%,>57,17%,16µM*
COc1cccc2cc(C(=O)NCC3CCCO3)c(=O)oc12 (stereo not given),>77,0%,>57,-5%,-1%
CCc1cc2ccccc2nc1SCC(=O)Nc1cc(C)on1,>77,0%,>57,25µM*,?
COc1ccc(-c2nc3cnc(OC)nc3n(Cc3cccs3)c2=O)cc1,nt,1%[11.4 µM],nt,3%,19%
COc1ccc(Cc2nc(-c3ccc(Cl)cc3)no2)cc1,>77,-1%,>57,?,?
CN(C)c1ncc2ncc(=O)n(C)c2n1,nt,0%[11.4 µM],nt,12%,0%
CSc1nnc2n(-c3ccccc3)c(=O)c3c4c(sc3n12)CCC4,>77,2%,2.8*,5%,4%
